# Compound activity as filed in PubChem BioAssay.
# Shown is part of a subset that was picked to be rich in hits.
# BoNT A protease: inhibitors of Botulinum neurotoxin A light chain protease; AID 588499; multiplex microsphere protease substrate cleavage, flow cytometry; inhibition, % at 10 µM; hit rate 0.17% among 360,000; note: plate controls were buffer without enzyme for full effect and enzyme alone for no effect
# Autofluor counter: flagged as autofluorescent in microsphere protease counterscreen. hit rate 3.1% among 360,000. fluorescence intensity (test concentration not listed). AID 624483. compound autofluorescence counterscreen, microsphere flow cytometry; active compounds read high; in the data active = fluorescence intensity above about 16000; inconclusive = no clear call, values can overlap the other calls
# BoNT F protease: BoNT F light chain protease inhibition | inhibition, % at 10 µM | hit rate 0.22% among 360,000 | Multiplex microsphere protease cleavage assay, flow cytometry | AID 588497; in the data active = inhibition above about 35%, passing the limit was not always enough; inconclusive = no clear call, values can overlap the other calls; note: plate controls were buffer without enzyme for full effect and enzyme alone for no effect
# Anthrax LF prot: anthrax lethal factor protease inhibition; inhibition, % at 10 µM; hit rate 0.12% among 360,000; multiplex microsphere protease cleavage assay, LF; AID 588501; P15917; note: plate controls were buffer without enzyme for full effect and enzyme alone for no effect
# TcdB inh: TcdB glycohydrolase inhibition | P18177 | TcdB glycohydrolase enzymatic assay, plate reader | inhibition, % at 9.99 µM | hit rate 0.24% among 350,000 | AID 652162; in the data active = inhibition above about 10%
# * marks the source's active call; other numbers are inactive results; ? = inconclusive; · = not tested or not shown. Cut-off read from the data, not from the text of the source, unless noted: active = inhibition above about 30%; inconclusive = no clear call, values can overlap the other calls; inactive = below that.
SMILES,BoNT A protease,Autofluor counter,BoNT F protease,Anthrax LF prot,TcdB inh
O=c1oc2c(CN3CCCCC3)c(O)ccc2cc1-c1nc2ccccc2[nH]1,14,18384*,15,0,0
COC(=O)c1ccc(OC(=O)c2ccc(OC)cc2)c(OC)c1,0,4264,-8,-9,11*
Cc1nnc(SCc2cc([N+](=O)[O-])cc3c2OCOC3)[nH]c1=O,1,5339,0,0,1
Cc1ccc(C(=O)C2CCN(CC(=O)Nc3ccc(N(C)C)cc3)CC2)cc1,?,21202*,-5,-1,·
Cc1c(O[C@@H]2O[C@H](CO)[C@@H](O)[C@H](O)[C@H]2O)ccc2c1oc(=O)c1ccccc12,3,3855,35*,-2,-3
C=CCOc1c(CNc2ccc(C(=O)O)cc2)cccc1OC,0,2150,-3,-2,-1
CCOc1ccccc1CNC(=O)C1CCC(=O)N1C(C)C (stereo unspecified),3,22457*,7,0,·
CCCC(=O)CN1C(=O)C2(OCCO2)c2ccccc21,-1,22726*,1,-3,·
CO[C@H](C(=O)N(C)C[C@@H]1OCc2ccccc2-c2ccccc2C(=O)N([C@H](C)CO)C[C@H]1C)c1ccccc1,·,·,·,·,1
O/N=C1/C(=C\c2ccccc2)N2CCC1CC2,7,19798*,9,-5,·
O=C(c1cccs1)n1nc(-c2ccccc2)nc1NCc1ccc(F)cc1,?,25264*,-6,-3,·
C[C@@H]1CN([C@H](C)CO)C(=O)c2cccc(NC(=O)Nc3ccc(C(F)(F)F)cc3)c2O[C@H]1CN(C)C(=O)Nc1ccccc1,·,·,·,·,0
CN1C(=O)C(O)(CC(=O)c2cccnc2)c2ccccc21 (stereo unspecified),-3,23918*,-5,-3,·
N#Cc1cc(C#N)c(N2CCN(c3ccccn3)CC2)nc1N,-3,23218*,-2,-5,·
COC(=O)c1cc(NC(=O)CC2NCCNC2=O)cc(C(=O)OC)c1 (stereo unspecified),-1,10508,-3,-3,·
CCc1c(C)nc2ncnn2c1N1CCCC(C(=O)NCc2ccc3c(c2)OCO3)C1 (stereo unspecified),2,22326*,2,-6,·
N#C[C@H]1N[C@H](CO)[C@@H]1c1ccc(C2=CCCCC2)cc1,·,·,·,·,0
COn1c(SCc2ccc(Cl)cc2)nc2ccccc2c1=O,?,22710*,-5,-12,·
C=C1N(CCCCCC(=O)O)C(=O)OC12CCCCC2,1,22385*,1,2,·
CCN(CC)C(c1ccc(F)cc1)c1nnnn1C1CCCCC1 (stereo unspecified),2,21991*,4,-1,·
Cc1nc(SCCc2ccccc2)[nH]c(=O)c1C,1,5628,-4,4,·
CCn1nnnc1-c1ccc(OC)c(S(=O)(=O)NCCc2ccccc2)c1,?,19509*,-2,-10,·
CC(=O)n1nc(-c2ccccc2)nc1NCc1ccc(F)cc1,-1,4540,-3,-7,·
O=C(C(=O)N1CCOCC1)c1cn(CC(=O)N2CCCCC2)c2ccccc12,-1,4607,3,0,0
c1ccc(-c2nc(-c3ccco3)cs2)nc1,1,22107*,1,1,·
SMILES,BoNT A protease,Autofluor counter,BoNT F protease,Anthrax LF prot,TcdB inh
Oc1cccc(/C=N/N2CCN(c3ccccn3)CC2)c1,0,4561,-2,-3,2
COc1ccc(Sc2nnc(Cc3ccccc3)c3ccccc23)cc1,-1,8347,-10,-3,·
CCOC(=O)N1CCN(Cc2nc(-c3ccccc3)no2)CC1,-2,3206,-15,-3,·
Cc1cc(=O)[nH]c(SCC(=O)Nc2ccccc2C#N)c1C#N,3,21510*,6,-1,·
COc1ccc(CN(CC2CCCO2)C(=O)CN2C(=O)COc3ccccc32)cc1OC (stereo unspecified),0,3722,18,4,·
CC(=O)NNC(=O)c1ccncc1,0,5903,-3,-3,·
CN(C)S(=O)(=O)N1CCc2ccccc2C1,-3,24594*,-6,-1,·
C[C@@H]1CN([C@H](C)CO)S(=O)(=O)c2ccc(C#C[C@@H](C)O)cc2O[C@@H]1CN(C)C(=O)CN(C)C,·,·,·,·,-1
Nc1nncn1C(=O)CCc1ccccc1,?,22172*,-4,-1,·
CCC(C)n1c(SC(C)C#N)nc2ccccc2c1=O (stereo unspecified),1,9779,-13,-5,2
O=C(NC1CCCCCCC1)C1CCN(c2nc3ccccc3o2)CC1,-4,17616*,-6,-3,·
Cc1ccc(S(=O)(=O)N(C)C[C@H]2Oc3c(NC(=O)Nc4c(C)noc4C)cccc3C(=O)N([C@H](C)CO)C[C@@H]2C)cc1,·,·,·,·,0
COc1ccc(/C=C/C(=O)OC(C)CN2CCCCC2)cc1 (stereo unspecified),-3,4198,?,1,1
CCc1nc(SCC(=O)Nc2ccc3c(c2)OCCO3)c2oc3ccccc3c2n1,0,2148,5,-1,·
